Bioassay records: PubChem BioAssay, National Center for Advancing Translational Sciences (NCATS)
Pf growth 48h: inhibits P. falciparum growth in the first generation, 48 h; actives 5.9% (n = 310,000); P. falciparum luciferase growth in erythrocytes, 48 h; Potency, µM (series often up to 28.7 µM), without a hit: top-dose activity change, negative = inhibition, most hits filed as inhibitors; further: potency means the concentration at half of the fitted maximal effect; on the % scale 0 is the no-effect control and ±100 the full control effect
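A one-generation exposure of luciferase-tagged malaria parasites in RPMI 1640/Albumax erythrocyte culture, 37 C and 5% CO2. Inhibition is inferred from decreased luminescence after adding detection reagent.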
Shiga toxin inh: Shiga toxin inhibition | inhibition, % at 38.7 µM | actives 9.2% (n = 290,000) | Vero cells, Shiga toxin protein synthesis inhibition reporter; in the data active means inhibition mostly above about 28%, no sharp cut-off; inactive means mostly below about 43%; further: 0% is about no effect
CHX counter: counter-screen for Shiga toxin inhibitors: cycloheximide protein synthesis inhibition | cell reporter, cycloheximide protein synthesis inhibition counterscreen | max response, % | actives 12% (n = 300,000); in the data active means max response mostly above about 13%, no sharp cut-off; inactive means mostly below about 14%; further: read at 38.3 µM for the half of the compounds with a filed dose; 0% is about no effect
Pf growth 96h: inhibits malaria parasite growth, 96 h; Potency, µM (top dose mostly 28.7 µM), for the others: at the highest dose activity change, negative = inhibition, hits mostly inhibitors; P. falciparum luciferase reporter growth, 96 h; actives 6.9% (n = 320,000); further: potency means the concentration at half of the fitted maximal effect; on the % scale 0 is the no-effect control and ±100 the full control effect
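Infected RBCs, 2% Hct / 0.05% parasitemia final; luciferase-reporter P. falciparum; cpd 96 h, 37 C, 5% CO2; luciferase detection reagent; luminescence.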
HCMV inh: blocks human cytomegalovirus replication; actives 4.5% (n = 410,000); HFF cells, HCMV-luciferase reporter, 72 h; active compounds read low; activity change, negative = inhibition, % at 57.5 µM; in the data active means activity change below about -60%; inconclusive means no clear call, values can overlap the other calls; inactive means above about -39%; further: on the % scale 0 is the no-effect control and ±100 the full control effect
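After 16 h attachment at 37C, HFF cells received test compound and HCMV-luciferase (1 PFU/cell); reporter luminescence read 72 h later, data normalized against buffer-only and known inhibitor Salinomycin.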
Starred values were filed as active, the others as inactive; [ ] = remark or other dose. In the library only some 20% were active in any assay of this set; here they are far more common. Unless noted, the call rests on the fitted dose curve; in most records, active means well fitted inhibition curve with a large enough effect; inconclusive means small, poorly fitted or top-dose-only effect, or another doubt; inactive means no such curve, though single readings can be large or run the other way.

Screening CC(=O)Oc1ccc(/C=C2/Oc3ccccc3C2=O)cc1 returned Pf growth 48h 14%, Shiga toxin inh 49*, CHX counter 32*, Pf growth 96h 8% and HCMV inh 47.
Screening COc1cccc2c1C(=O)C=C(C)C2=O returned Pf growth 48h inconclusive, Shiga toxin inh -34, CHX counter 15, Pf growth 96h 15µM* and HCMV inh -33.
Screening Cc1ccc(Cn2c(=O)n(Cc3ccccc3Cl)c(=O)c3cccnc32)cc1 returned HCMV inh 12.
Screening COc1cc2ccccc2cc1C(=O)Nc1ccc2oc(-c3cccc(Cl)c3Cl)nc2c1 returned HCMV inh 28.
Screening Cc1ccc(C(=O)NCCOc2ccc(Cl)cc2)cc1 returned Pf growth 48h 5%, Shiga toxin inh 51*, CHX counter 32* and Pf growth 96h 7%.
Screening Cc1ccc(S(=O)(=O)/N=C2\C=C(Nc3cccc(C(=O)O)c3)C(=O)c3ccccc32)cc1 returned Pf growth 48h 4.7µM*, Shiga toxin inh 35, CHX counter 6, Pf growth 96h -9% and HCMV inh 3.
For COc1cc(OCC(=O)NC(C)C)cc2c1C(=O)O[C@@H](C)CCCC(=O)CCCCC2 the results were Pf growth 48h -7%, Shiga toxin inh -8, CHX counter -2, Pf growth 96h inconclusive and HCMV inh 31.
`Cc1cc(Br)cc2c(C(=O)NCC3CCCO3)cc(-c3ccccc3)nc12` (stereo unspecified) gave Pf growth 48h -3%, Shiga toxin inh -8, CHX counter -1, Pf growth 96h 31% and HCMV inh 0.
Screening CCOc1ccc(C(NC(=O)/C=C/c2ccco2)c2ccc(OC)c(OC)c2)cc1 (stereo unspecified) returned Pf growth 48h inconclusive, Shiga toxin inh 12, CHX counter 8, Pf growth 96h inconclusive and HCMV inh 0.
Screening Cc1cc(C)c(S(C)(=O)=O)c(S(=O)(=O)c2ccc(Cl)cc2)n1 returned Pf growth 48h -25%, Shiga toxin inh -4, CHX counter -3, Pf growth 96h inconclusive and HCMV inh -98*.
`Cc1cccn2c(=O)c3cc(C(=O)NC4CCCC4)c(=N)n(CCCN4CCOCC4)c3nc12` gave Pf growth 48h 2.3µM*, Shiga toxin inh -2, CHX counter -9, Pf growth 96h 14% and HCMV inh -25.
`COc1ccccc1NCCC(=O)OCC(=O)Nc1cc([N+](=O)[O-])ccc1F` gave HCMV inh -15.
CCC(=O)n1nc(-c2ccco2)nc1SCc1ccccc1 was read as Pf growth 48h 34%, Shiga toxin inh 32*, CHX counter 35*, Pf growth 96h 1%[5.75 µM] and HCMV inh 39.
O=C(Nc1nnc(-c2cc(Cl)ccc2Cl)o1)c1ccco1 was read as Pf growth 48h -18%, Pf growth 96h 28% and HCMV inh 24.
Screening CCn1c(SCC(=O)c2cccs2)nnc1-c1cccs1 returned Pf growth 48h 28%, Shiga toxin inh 31, CHX counter 27*, Pf growth 96h 113% and HCMV inh 42.
CCCc1nc2ccccc2c(=O)n1/N=C/c1ccc(O)cc1 was read as Pf growth 48h 12µM*, Shiga toxin inh -14, CHX counter -2, Pf growth 96h inconclusive and HCMV inh -34.
Screening CCN1C(=O)C(Cc2nc3ccccc3c(=O)n2-c2ccccc2)c2cc(Br)ccc21 (stereo unspecified) returned HCMV inh -70*.
For C=CCn1c(C)nc2c(sc3nc4c(cc32)COC(C)(C)C4)c1=O the results were Pf growth 48h 175%, Shiga toxin inh 50*, CHX counter 43*, Pf growth 96h 164% and HCMV inh 137.
`C/C(=N/NC(=O)CNC(=O)COc1ccccc1)c1ccco1` gave Pf growth 48h 7%, Shiga toxin inh -1, CHX counter 1, Pf growth 96h 21% and HCMV inh -63*.
For CCOC(=O)c1c(/N=C/N(C)C)sc(C(=O)OC)c1C the results were Pf growth 48h 7%, Shiga toxin inh 21, CHX counter 14 and HCMV inh 37.
Screening COc1ccc(CNc2nc(=S)[nH]c3cc(OC)c(OC)cc23)cc1 returned Pf growth 48h -30%, Shiga toxin inh 28, CHX counter 8, Pf growth 96h -20% and HCMV inh -21.
COc1cccc(C(C(=O)NCc2ccccc2)N(C(=O)Cn2nnc3ccccc32)c2cccc(C(C)=O)c2)c1 (stereo unspecified) was read as HCMV inh -7.
Screening Cc1cc(S(=O)(=O)NCc2ccccc2)ccc1OCC(=O)N1CCOCC1 returned Pf growth 48h -1%, Shiga toxin inh 3, CHX counter -1, Pf growth 96h -22% and HCMV inh -21.
`CCN(Cc1ccc(NC(C)=O)cc1)CC1CCCN(CCc2cccc(F)c2)C1` (stereo unspecified) gave Pf growth 48h inconclusive, Shiga toxin inh -11, CHX counter -3, Pf growth 96h inconclusive and HCMV inh 4.
